Experiments:
Conditions in all cases: concentration: 1 μM, replicates: in singlicate; n = 1
CDK4-cyclinD3 = tested on: CDK4-cyclinD3
CDK4 = tested on: CDK4
CDK5 = tested on: CDK5
CDK7 = tested on: CDK7
CDK8 = tested on: CDK8
CDK9 = tested on: CDK9
CDKL1 = tested on: CDKL1
CDKL2 = tested on: CDKL2
CDKL3 = tested on: CDKL3
CDKL5 = tested on: CDKL5
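Note: KINOMEscan kinase panel screen.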

With `COc1cc2c(cc1OCCN1CCN(C)CC1)ncc1c3ccc(C#N)cc3[nH]c21` the “%Inh” value (CDK4-cyclinD3) was 0%, the “%Inh” value (CDK4) was 0% and the “%Inh” value (CDK5) was 9%. For the same compound, the “%Inh” value (CDK7) was 99.7%, the “%Inh” value (CDK8) was 3% and the “%Inh” value (CDK9) was 14%. For the same compound, the “%Inh” value (CDKL1) was 32%, the “%Inh” value (CDKL2) was 6% and the “%Inh” value (CDKL3) was 0%. The “%Inh” value (CDKL5) was 0%.
In the case of `COc1cc2ncn(-c3cc(OCc4sccc4Cl)c(C(N)=O)s3)c2cc1OC` [GSK448459], the “%Inh” value (CDK4-cyclinD3) is reported as 0%, the “%Inh” value (CDK4) is reported as 12% and the “%Inh” value (CDK5) is reported as 0%. For the same compound, the “%Inh” value (CDK7) was 0%, the “%Inh” value (CDK8) was 69% and the “%Inh” value (CDK9) was 0%. The “%Inh” value (CDKL1) was 23%, the “%Inh” value (CDKL2) was 33% and the “%Inh” value (CDKL3) was 0%. For the same compound, the “%Inh” value (CDKL5) was 0%.
For `COc1cc(Nc2nccc(N3CCC(NC(=O)c4cccc(NC(C)=O)c4)C3)n2)cc(OC)c1OC` (centres unmarked) [GSK1379754], the “%Inh” value (CDK4-cyclinD3) was 0%, the “%Inh” value (CDK4) was 12% and the “%Inh” value (CDK5) was 0%. The “%Inh” value (CDK7) was 9%, the “%Inh” value (CDK8) was 33% and the “%Inh” value (CDK9) was 0%. The “%Inh” value (CDKL1) was 0%, the “%Inh” value (CDKL2) was 22% and the “%Inh” value (CDKL3) was 0%. The “%Inh” value (CDKL5) was 4%.
For `CC(=O)Nc1ccc(COc2ccc(Nc3ccnc4cc(-c5ccccn5)ccc34)cc2)cc1.Cl` [GW440148], the “%Inh” value (CDK4-cyclinD3) was 0%, the “%Inh” value (CDK4) was 0% and the “%Inh” value (CDK5) was 0%. For the same compound, the “%Inh” value (CDK7) was 0%, the “%Inh” value (CDK8) was 8% and the “%Inh” value (CDK9) was 14%. For the same compound, the “%Inh” value (CDKL1) was 7%, the “%Inh” value (CDKL2) was 12% and the “%Inh” value (CDKL3) was 0%. For the same compound, the “%Inh” value (CDKL5) was 0%.
For `Fc1ccc(-c2ncn(CCCN3CCOCC3)c2-c2cccnc2)cc1` [SB-211743], the “%Inh” value (CDK4-cyclinD3) was 0%, the “%Inh” value (CDK4) was 1% and the “%Inh” value (CDK5) was 0%. For the same compound, the “%Inh” value (CDK7) was 8%, the “%Inh” value (CDK8) was 0% and the “%Inh” value (CDK9) was 0%. The “%Inh” value (CDKL1) was 28%, the “%Inh” value (CDKL2) was 0% and the “%Inh” value (CDKL3) was 0%. For the same compound, the “%Inh” value (CDKL5) was 0%.
With `Cc1nnc(-c2ccc3occ(-c4ccc(C(C)O)cc4)c3c2)o1` (centres unmarked) the “%Inh” value (CDK4-cyclinD3) was 0%, the “%Inh” value (CDK4) was 0% and the “%Inh” value (CDK5) was 1%. For the same compound, the “%Inh” value (CDK7) was 17%, the “%Inh” value (CDK8) was 0% and the “%Inh” value (CDK9) was 8%. For the same compound, the “%Inh” value (CDKL1) was 52%, the “%Inh” value (CDKL2) was 0% and the “%Inh” value (CDKL3) was 0%. For the same compound, the “%Inh” value (CDKL5) was 25%.
In the case of `Cc1cccc(-c2nc(-c3ccc(S(C)(=O)=O)cc3)sc2-c2ccncc2)c1`, the “%Inh” value (CDK4-cyclinD3) is reported as 19%, the “%Inh” value (CDK4) is reported as 0% and the “%Inh” value (CDK5) is reported as 12%. For the same compound, the “%Inh” value (CDK7) was 25%, the “%Inh” value (CDK8) was 9% and the “%Inh” value (CDK9) was 0%. For the same compound, the “%Inh” value (CDKL1) was 0%, the “%Inh” value (CDKL2) was 4% and the “%Inh” value (CDKL3) was 0%. For the same compound, the “%Inh” value (CDKL5) was 7%.
`Cl.Nc1ncnc2occ(-c3ccc(NC(=O)Nc4cc(C(F)(F)F)ccc4F)cc3)c12` [SB-707548] was tested, and the “%Inh” value (CDK4-cyclinD3) was 11%, the “%Inh” value (CDK4) was 2% and the “%Inh” value (CDK5) was 59%. The “%Inh” value (CDK7) was 97.8%, the “%Inh” value (CDK8) was 100% and the “%Inh” value (CDK9) was 78%. The “%Inh” value (CDKL1) was 7%, the “%Inh” value (CDKL2) was 74% and the “%Inh” value (CDKL3) was 95%. For the same compound, the “%Inh” value (CDKL5) was 0%.
`CCn1cnc2c(N)ncnc21` [GW345098] was tested, and the “%Inh” value (CDK4-cyclinD3) was 0%, the “%Inh” value (CDK4) was 0% and the “%Inh” value (CDK5) was 28%. For the same compound, the “%Inh” value (CDK7) was 20%, the “%Inh” value (CDK8) was 7% and the “%Inh” value (CDK9) was 0%. For the same compound, the “%Inh” value (CDKL1) was 25%, the “%Inh” value (CDKL2) was 0% and the “%Inh” value (CDKL3) was 0%. The “%Inh” value (CDKL5) was 0%.
In the case of `CSc1ccc(-c2cc3ncnc(SCC(=O)O)c3s2)cc1`, the “%Inh” value (CDK4-cyclinD3) is reported as 0%, the “%Inh” value (CDK4) is reported as 0% and the “%Inh” value (CDK5) is reported as 22%. For the same compound, the “%Inh” value (CDK7) was 25%, the “%Inh” value (CDK8) was 0% and the “%Inh” value (CDK9) was 33%. For the same compound, the “%Inh” value (CDKL1) was 4%, the “%Inh” value (CDKL2) was 0% and the “%Inh” value (CDKL3) was 0%. For the same compound, the “%Inh” value (CDKL5) was 0%.
In the case of `N#Cc1c(N2CCOCC2)sc(-c2ccn[nH]2)c1-c1ccc(Cl)cc1`, the “%Inh” value (CDK4-cyclinD3) is reported as 2%, the “%Inh” value (CDK4) is reported as 29% and the “%Inh” value (CDK5) is reported as 15%. For the same compound, the “%Inh” value (CDK7) was 43%, the “%Inh” value (CDK8) was 0% and the “%Inh” value (CDK9) was 0%. For the same compound, the “%Inh” value (CDKL1) was 0%, the “%Inh” value (CDKL2) was 0% and the “%Inh” value (CDKL3) was 0%. The “%Inh” value (CDKL5) was 0%.
`Cc1c(Cn2c(C)nn3c(=O)cc(N4CCOC(C)C4)nc23)cccc1C(F)(F)F` (centres unmarked) [GSK2344444] was tested, and the “%Inh” value (CDK4-cyclinD3) was 0%, the “%Inh” value (CDK4) was 25% and the “%Inh” value (CDK5) was 0%. For the same compound, the “%Inh” value (CDK7) was 0%, the “%Inh” value (CDK8) was 0% and the “%Inh” value (CDK9) was 2%. The “%Inh” value (CDKL1) was 0%, the “%Inh” value (CDKL2) was 4% and the “%Inh” value (CDKL3) was 0%. The “%Inh” value (CDKL5) was 0%.
In the case of `COc1ccc(S(=O)(=O)NC2CCN(c3cc(C)nc(Nc4cccc(C#N)c4)n3)CC2)cc1.O=C(O)C(F)(F)F` [GSK1653539], the “%Inh” value (CDK4-cyclinD3) is reported as 0%, the “%Inh” value (CDK4) is reported as 38% and the “%Inh” value (CDK5) is reported as 0%. The “%Inh” value (CDK7) was 0%, the “%Inh” value (CDK8) was 4% and the “%Inh” value (CDK9) was 0%. The “%Inh” value (CDKL1) was 15%, the “%Inh” value (CDKL2) was 0% and the “%Inh” value (CDKL3) was 0%. For the same compound, the “%Inh” value (CDKL5) was 0%.
For `O=C(NCCNc1ccnc(Nc2ccc(F)cc2)n1)c1cc2ccccc2s1` [GSK1379874], the “%Inh” value (CDK4-cyclinD3) was 0%, the “%Inh” value (CDK4) was 0% and the “%Inh” value (CDK5) was 0%. The “%Inh” value (CDK7) was 0%, the “%Inh” value (CDK8) was 38% and the “%Inh” value (CDK9) was 0%. For the same compound, the “%Inh” value (CDKL1) was 8%, the “%Inh” value (CDKL2) was 5% and the “%Inh” value (CDKL3) was 0%. For the same compound, the “%Inh” value (CDKL5) was 0%.
In the case of `Cc1cccc(-c2nc(Nc3ccc4ncsc4c3)c3ccccc3n2)n1` [GW867588], the “%Inh” value (CDK4-cyclinD3) is reported as 0%, the “%Inh” value (CDK4) is reported as 7% and the “%Inh” value (CDK5) is reported as 0%. The “%Inh” value (CDK7) was 17%, the “%Inh” value (CDK8) was 43% and the “%Inh” value (CDK9) was 3%. For the same compound, the “%Inh” value (CDKL1) was 1%, the “%Inh” value (CDKL2) was 0% and the “%Inh” value (CDKL3) was 1%. The “%Inh” value (CDKL5) was 0%.
In the case of `O=C(NOCC1CC1)c1ccc(F)c(F)c1Nc1ccc(I)cc1Cl`, the “%Inh” value (CDK4-cyclinD3) is reported as 0%, the “%Inh” value (CDK4) is reported as 0% and the “%Inh” value (CDK5) is reported as 5%. The “%Inh” value (CDK7) was 0%, the “%Inh” value (CDK8) was 0% and the “%Inh” value (CDK9) was 0%. For the same compound, the “%Inh” value (CDKL1) was 0%, the “%Inh” value (CDKL2) was 0% and the “%Inh” value (CDKL3) was 20%. The “%Inh” value (CDKL5) was 0%.
In the case of `O=c1cc(N2CCOCC2)nc2n(Cc3cccc(F)c3)ccn12` [GSK2297430], the “%Inh” value (CDK4-cyclinD3) is reported as 0%, the “%Inh” value (CDK4) is reported as 19% and the “%Inh” value (CDK5) is reported as 0%. The “%Inh” value (CDK7) was 0%, the “%Inh” value (CDK8) was 26% and the “%Inh” value (CDK9) was 0%. The “%Inh” value (CDKL1) was 0%, the “%Inh” value (CDKL2) was 0% and the “%Inh” value (CDKL3) was 0%. The “%Inh” value (CDKL5) was 0%.
In the case of `O=C(c1ccc(-c2cc(-c3c[nH]nc3-c3ccccn3)ccn2)cc1)N1CCOCC1` [GW812171], the “%Inh” value (CDK4-cyclinD3) is reported as 0%, the “%Inh” value (CDK4) is reported as 1% and the “%Inh” value (CDK5) is reported as 0%. For the same compound, the “%Inh” value (CDK7) was 17%, the “%Inh” value (CDK8) was 7% and the “%Inh” value (CDK9) was 0%. For the same compound, the “%Inh” value (CDKL1) was 25%, the “%Inh” value (CDKL2) was 8% and the “%Inh” value (CDKL3) was 0%. The “%Inh” value (CDKL5) was 0%.
In the case of `CN(C1=C(c2ccccc2)C(=O)NC1=O)c1ccccc1` [SB-334860], the “%Inh” value (CDK4-cyclinD3) is reported as 9%, the “%Inh” value (CDK4) is reported as 5% and the “%Inh” value (CDK5) is reported as 6%. The “%Inh” value (CDK7) was 15%, the “%Inh” value (CDK8) was 4% and the “%Inh” value (CDK9) was 9%. The “%Inh” value (CDKL1) was 6%, the “%Inh” value (CDKL2) was 0% and the “%Inh” value (CDKL3) was 0%. For the same compound, the “%Inh” value (CDKL5) was 8%.
With `Cl.Oc1cccc(Nc2ccnc3cc(-c4ccncc4)ccc23)c1` [GW494601] the “%Inh” value (CDK4-cyclinD3) was 0%, the “%Inh” value (CDK4) was 37% and the “%Inh” value (CDK5) was 0%. The “%Inh” value (CDK7) was 10%, the “%Inh” value (CDK8) was 36% and the “%Inh” value (CDK9) was 4%. For the same compound, the “%Inh” value (CDKL1) was 2%, the “%Inh” value (CDKL2) was 2% and the “%Inh” value (CDKL3) was 0%. For the same compound, the “%Inh” value (CDKL5) was 0%.

Source: paper PMC5540273 (PLoS ONE, 2017)
